Assay outcomes deposited in PubChem by several laboratories.
Many of the other results were omitted from the sample, so hits are more common in it than they were.
GluA2 TARP mod: modulates AMPAR-stargazin complexes; calls only at 30 µM; 40,000 compounds, 3.5% hits; HEK293 GluA2+stargazin, membrane potential dye (FDSS), glutamate EC50; hits were called plate by plate, in both directions; O88602+P19491;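 active = any of four per-well response measures lying three or more SD from its plate-wide compound average, in either direction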
Target sequence (O88602 whole entry, looked up): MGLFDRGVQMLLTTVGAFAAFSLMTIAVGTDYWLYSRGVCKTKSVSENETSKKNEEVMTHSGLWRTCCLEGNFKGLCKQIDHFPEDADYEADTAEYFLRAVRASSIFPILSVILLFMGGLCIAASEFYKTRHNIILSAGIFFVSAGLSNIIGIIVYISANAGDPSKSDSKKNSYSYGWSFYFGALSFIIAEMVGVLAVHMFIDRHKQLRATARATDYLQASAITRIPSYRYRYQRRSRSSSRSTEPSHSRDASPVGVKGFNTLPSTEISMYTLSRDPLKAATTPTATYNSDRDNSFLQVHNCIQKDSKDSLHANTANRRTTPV
Target sequence (P19491 whole entry, looked up): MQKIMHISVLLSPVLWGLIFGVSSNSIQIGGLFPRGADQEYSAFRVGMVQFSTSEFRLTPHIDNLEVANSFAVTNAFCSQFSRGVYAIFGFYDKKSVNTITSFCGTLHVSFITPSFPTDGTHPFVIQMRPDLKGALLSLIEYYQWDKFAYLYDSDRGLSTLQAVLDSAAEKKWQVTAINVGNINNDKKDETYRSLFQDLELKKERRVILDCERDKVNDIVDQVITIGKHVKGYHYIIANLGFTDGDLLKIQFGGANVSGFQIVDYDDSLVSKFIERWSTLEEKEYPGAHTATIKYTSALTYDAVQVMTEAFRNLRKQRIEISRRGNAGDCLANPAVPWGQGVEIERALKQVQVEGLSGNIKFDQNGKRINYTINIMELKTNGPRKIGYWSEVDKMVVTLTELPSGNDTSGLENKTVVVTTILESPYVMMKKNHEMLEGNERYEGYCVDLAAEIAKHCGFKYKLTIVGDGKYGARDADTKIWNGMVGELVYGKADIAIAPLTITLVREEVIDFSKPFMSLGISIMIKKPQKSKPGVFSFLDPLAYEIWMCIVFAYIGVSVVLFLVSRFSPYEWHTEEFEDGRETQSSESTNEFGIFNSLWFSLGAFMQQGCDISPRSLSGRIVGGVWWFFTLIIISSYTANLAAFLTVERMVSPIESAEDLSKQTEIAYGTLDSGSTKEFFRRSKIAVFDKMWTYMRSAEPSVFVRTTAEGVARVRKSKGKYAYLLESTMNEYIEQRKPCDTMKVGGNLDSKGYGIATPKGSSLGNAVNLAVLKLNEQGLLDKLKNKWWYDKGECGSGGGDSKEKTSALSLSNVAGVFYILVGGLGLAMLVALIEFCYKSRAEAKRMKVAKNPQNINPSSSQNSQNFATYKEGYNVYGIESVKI
GIRK2 activator: GIRK2 channel activators by thallium flux; HEK293 GIRK2/NPY4 cells, thallium flux fluorescence; 34,000 tested, under 10 active; AID 1259324; activation (% efficacy), % for hits at 37.5 µM;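 active = primary screen hit, no activity in plain HEK293 cells, and in GIRK2-only cells above 5% efficacy rising with concentration; inactive = the rest, including fluorescent compounds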;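 also: efficacy is normalized control-subtracted fluorescence 15 s after thallium addition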
* marks the source's active call; other numbers are inactive results; i = inactive; x = no result shown; + = active, no number.

SMILES	GluA2 TARP mod	GIRK2 activator
COc1ccc([N+](=O)[O-])cc1NC(=O)c1cccc(S(=O)(=O)C(C)C)c1	i	i
O=C(Nc1ccc2c(c1)CN(C(=O)c1ccco1)CC2)c1cnccn1	+	i
COc1ccccc1NC(=O)c1nn(-c2ccc(F)cc2)cc1OCc1ccccc1	+	i
CCCCN1CC(c2nc3ccccc3n2Cc2cccc(Cl)c2)CC1=O (centres undefined)	+	x
CCn1c(C2CC(=O)N(C(C)(C)C)C2)nc2ccccc21 (centres undefined)	i	x
COc1ccc(OC)c(S(=O)(=O)Nc2ccc3c(c2)CCCN3S(=O)(=O)c2ccccc2)c1	i	x
N#Cc1ccsc1NC(=O)CCCS(=O)(=O)c1ccccc1	+	i
CCCOc1ccc2cc(S(=O)(=O)n3ccnc3)ccc2c1	x	i
O=C(Nc1nnc(C2CCCCC2)o1)C1=COCCO1	i	i
CCOc1ccc(-n2nnnc2SC(C)C(=O)Nc2ccccc2C)cc1 (centres undefined)	i	x
O=C(CCCc1ccccc1)NCC#CCN1CCc2ccccc2C1	+	i
Cc1ccc([N+](=O)[O-])cc1S(=O)(=O)NC1CC(C)(C)NC(C)(C)C1	+	x
COc1ccc(CCNC(=O)Cn2nc(-c3ccco3)ccc2=O)cc1OC	i	x
COc1ccc2nc(N(CCN3CCOCC3)C(=O)c3nc4ccccc4s3)sc2c1	i	i
CC(C)(C)N1CC(c2nc3ccccc3n2CCOc2ccccc2)CC1=O (centres undefined)	i	x
CCc1c(C#N)c(SCC(=O)NCc2ccc3c(c2)OCO3)nc2c1C(=O)CC(C)(C)C2	+	i
O=C(Cn1nc(-c2ccc3c(c2)OCO3)ccc1=O)Nc1ccc(F)cc1	i	i
COc1ccc2sc(N(CCN3CCOCC3)C(=O)CSc3ccc(C)cc3)nc2c1	i	i
O=C(CN1CCN(c2nccn2-c2cccc(Cl)c2)CC1)Nc1ccc(F)cc1F	i	i
COC(=O)c1ccc2c(=O)n(Cc3ccc(C(=O)NC4CCCC4)cc3)c(=S)[nH]c2c1	i	i
COCC(C)(O)CNC(=O)c1cccn(C)c1=O (centres undefined)	+	i
O=C(NCCC1=CCCCC1)C(=O)Nc1ccc(N2CCCS2(=O)=O)cc1	i	x
COc1ccc2nc(-c3ccc(C)c(NS(=O)(=O)c4ccc(C(C)=O)cc4)c3)cn2n1	+	i
COc1ccc(NC(=O)Cn2nc(SC)c(S(=O)(=O)c3ccccc3)c2N)c(OC)c1	+	x
COc1ccc(CCS(=O)(=O)Nc2ccc3c(c2)N(C(=O)c2ccco2)CC3)cc1	i	i
SMILES	GluA2 TARP mod	GIRK2 activator
O=S(=O)(NCC#CCN1CCCCC1)c1ccc2ccccc2c1	+	x
O=C(NCC(O)(c1ccccc1)C(F)(F)F)C1(c2ccccc2)CCOCC1 (centres undefined)	i	i
COc1cn(CC(=O)NCc2ccccc2)c(CSc2nc(C)cc(C)n2)cc1=O	i	i
COc1ccc(S(=O)(=O)NCC#CCN2CCc3ccccc3C2)cc1C	+	i
Cc1cc([N+](=O)[O-])ccc1NC(=O)c1ccc(=O)n(Cc2cccc(C(F)(F)F)c2)c1	+	i
O=C(c1cccc([N+](=O)[O-])c1)N(CCN1CCOCC1)c1nc2ccc(F)cc2s1	i	x
CC(C)(C)c1ccc(S(=O)(=O)c2cc3cc(F)cc(F)c3oc2=O)cc1	i	x
O=C(CCN1C(=O)c2ccccc2S1(=O)=O)N1CCN(C(c2ccccc2)c2ccccc2)CC1	i	x
COc1ccc(CCNC(=O)COc2ccc(C(C)C)c(C)c2)cc1OC	+	i
CS(=O)(=O)N1CCCCC1C(=O)N(Cc1ccccc1)Cc1ccccc1 (centres undefined)	+	i
OCCCc1nc2ccccc2n1Cc1ccc(F)cc1	i	x
COc1ccc(C(=O)/C=C/c2ccccc2Cl)c(OC)c1	i	x
COc1c(C)cc(S(=O)(=O)NCC(c2ccsc2)N2CCc3ccccc3C2)cc1C (centres undefined)	i	i
C=CCN1CC(c2nc3ccccc3n2Cc2ccc(C(C)(C)C)cc2)CC1=O (centres undefined)	i	x
CCOCCn1c(=O)c2c(nc3n2CC(C)CN3c2cccc(C)c2)n(C)c1=O (centres undefined)	i	x
COc1ccc(S(=O)(=O)NC2CCCCCC2)c2ccccc12	i	x
CCCNC(=O)Cn1nc2c(c1NC(=O)CC1CCCC1)CSC2	+	i
O=C(Cc1cc(-c2ccc3c(c2)OCO3)on1)NCc1cccs1	i	i
COc1ccc(NC(=O)C(C)Sc2nnnn2-c2ccccc2)cc1 (centres undefined)	i	x
COc1ccc(-n2c(C)nc3ccc(NC(=O)c4ccc(F)c(F)c4)cc3c2=O)cc1	+	x
c1ccc(N2CCN(c3nc(NCc4ccco4)c4ccccc4n3)CC2)cc1	i	x
O=C(Nc1ccc(OC(F)(F)F)cc1)c1ccc(S(=O)(=O)NC2CC2)o1	i	i
O=S(=O)(Nc1ccc(Br)cc1)N1CCOCC1	i	x
COc1ccc(CCS(=O)(=O)N(Cc2cccn2C)C2CC2)cc1	x	i
Cc1ccc(-n2nc3c(c2-n2cccc2)CN(C(=O)c2ccno2)C3)cc1C	i	i
SMILES	GluA2 TARP mod	GIRK2 activator
Cc1ccc(NC(=O)C(=O)NCC(c2cccc3ccccc23)N2CCCC2)cc1 (centres undefined)	x	i
Cc1cc(=O)[nH]c(SCC(=O)N2CCN(C(c3ccccc3)c3ccccc3)CC2)n1	i	x
O=C1/C(=C/c2ccc(Cl)c(Cl)c2)Oc2cc(O)ccc21	i	x
O=C(c1ccc2c(c1)OCCO2)N(Cc1ccncc1)c1nc2c(F)cccc2s1	i	i
COC(=O)NCC1(c2ccc(OC)cc2)CCCC1	i	i
Cc1cc(C)c(-c2ccc(SCC(=O)NCc3ccc4c(c3)OCO4)nn2)cc1C	+	i
O=C1Nc2ccc(S(=O)(=O)Nc3ccc(N4CCOCC4)cc3)c3cccc1c23	i	x
CCC(CO)NC(=O)C(=O)Nc1ccc(C(C)C)cc1 (centres undefined)	i	x
COC(=O)C1=C(CS(=O)(=O)c2ccc(OC)c(OC)c2)NC(=O)NC1c1cccc(Cl)c1 (centres undefined)	i	x
CC(C(=O)Nc1ccc(Cl)c(Cl)c1)N1C(=O)C2CC=C(Cl)CC2C1=O (centres undefined)	+	x
O=C(CCCn1c(SCc2cccc([N+](=O)[O-])c2)nc2ccccc2c1=O)N1CCCC1	+	i
CCOC(=O)c1ccc2c(c1)sc(=NC(=O)c1ccn(CC)n1)n2CCSC	x	i
COc1ccc(-n2nnnc2SCCC(=O)Nc2nccs2)cc1	i	i
CCn1nc(C)cc1C(=O)N(CCCN(C)C)c1nc2c(OC)ccc(Cl)c2s1	i	i
Cn1nc(-c2ccc(NC(=O)c3cccc4ccccc34)cc2)ccc1=O	i	i
COc1ccc(C2(CNC(=O)C3CCN(S(C)(=O)=O)CC3)CCCC2)cc1	+	i
OCc1nc2ccccc2n1Cc1c(F)cccc1Cl	i	x
Cc1nnsc1C(=O)Nc1ccc2c(c1)N(C(=O)c1ccco1)CC2	+	i
